An excerpt weighted towards active compounds, which were near 2.9% of everything screened.
DRD3 agonist = agonists of human D3 dopamine receptor; max activation, %; AID 652048; D3R DiscoveRx beta-arrestin cells, luminescence, 90 min; hit rate 0.58% among 410,000; in the data active means max activation above about 30%
Target sequence (P35462 whole entry, looked up): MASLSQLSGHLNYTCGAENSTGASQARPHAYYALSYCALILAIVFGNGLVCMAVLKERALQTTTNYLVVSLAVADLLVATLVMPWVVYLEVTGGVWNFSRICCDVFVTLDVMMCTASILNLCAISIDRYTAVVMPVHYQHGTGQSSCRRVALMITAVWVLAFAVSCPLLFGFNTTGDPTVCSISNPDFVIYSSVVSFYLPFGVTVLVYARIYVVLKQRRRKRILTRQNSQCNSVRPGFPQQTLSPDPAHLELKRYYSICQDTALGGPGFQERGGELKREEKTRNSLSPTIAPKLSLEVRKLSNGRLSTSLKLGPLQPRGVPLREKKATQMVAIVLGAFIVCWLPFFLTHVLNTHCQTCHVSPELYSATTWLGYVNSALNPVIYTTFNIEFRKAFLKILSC
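Cells at 1500/well, incubated overnight, then treated with pinned compounds (dopamine as control) for 90 min at 37 degrees C. DiscoveRx reagent added for 30 - 60 minutes at room temperature; luminescence read.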
a7 integrin act = activates integrin-mediated alleviation for muscular dystrophy; alpha7betagal myoblasts, beta-gal FDG fluorescence, 48 h; Potency, µM (titrated, usually from 38.3 µM), hits mostly activators; hit rate 0.064% among 350,000; AID 624291; active means well fitted activation curve with a large enough effect; inconclusive means small, poorly fitted or top-dose-only effect; inactive means no such curve, though single readings can be large or run the other way; further: nearly all actives have a fitted effect of over 60% in size
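Alpha7betagal+/- myoblasts (passage 13) were plated 16-24 hr, then exposed to compounds (1:260 dilution of DMSO stock) for 48 hours at 37C. After MPER lysis, β-galactosidase reporter activity was read as FDG fluorescence (ex 480/em 540) after 30 minutes.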
D3 antag = blocks the human D3 dopamine receptor; hit rate 2.5% among 360,000; D3R cells, DiscoveRx beta-arrestin luminescence, antagonist mode; stronger effect = lower value; max response, negative = inhibition, %; AID 652054; P35462; in the data active means max response below about -50%; inconclusive means no clear call, values can overlap the other calls
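Cells expressing the human receptor were seeded at 1500 cells/well, incubated overnight at 37 degrees C in 5% CO2, then exposed to library compounds with dopamine controls for 90 minutes at 37 degrees C before luminescent detection.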
Numbers stand for hits; . = inactive; ? = inconclusive; / = no result shown; [ ] = another dose, or the depositor's remark.

SMILES | DRD3 agonist | a7 integrin act | D3 antag
CC1CCN(C(=O)c2ccc(NC3=C(Cl)C(=O)N(Cc4ccccc4)C3=O)cc2)CC1 | . | . | -53.0
CNc1nc(Oc2ccc3sc(C)nc3c2)c2sccc2n1 | . | / | .
O=c1n(Cc2ccc([N+](=O)[O-])cc2)c2ccccc2c2nc(-c3ccccc3)nn12 | 53 | / | /
CCCCCC(=O)N1C[C@H](n2cc(C3CC3)nn2)[C@@H](O)C[C@@H]1c1ccc(OC)cc1 | . | . | .
C=C1C(O)C[C@@H](C(C)C)N(CC(C)C)S1(=O)=O (stereo partly specified) | . | . | .
O=[N+]([O-])c1ccc(-[n+]2ccc3ccccc3c2)c([N+](=O)[O-])c1 | . | . | -105.7
CCOc1ccccc1C1C(C#N)=C(N)Oc2cc(C)n(Cc3ccccn3)c(=O)c21 (stereo unspecified) | . | . | .
COC(=O)CSC1=C(C#N)C(c2ccc(C)cc2)C2=C(CCCC2=O)N1 (stereo unspecified) | . | . | .
O=C(c1cc2ccccc2o1)c1nc2c(n1O)CCCCC2 | . | . | -79.1
Cc1cc(=O)oc2cc(OCCSCCN3CCCCC3)ccc12 | . | . | -66
Clc1ccc(OCCN2CCCCC2)c(Cl)c1 | . | . | -176
COCCCNC(=S)NC1CC2CCC(C1)N2Cc1ccccc1 (stereo unspecified) | . | . | -60
COc1ccc(C2/C(=C(/O)c3ccccc3)C(=O)C(=O)N2c2ccccn2)c(OC)c1 (stereo unspecified) | . | . | .
O=C(NNC1=Nc2ccccc2SC1)c1ccc(F)cc1 | . | . | ?
Cc1ccc(CN2CCN(C/C=C/c3ccc(F)cc3)CC2CCO)o1 (stereo unspecified) | . | . | -93
COc1ccc(N2CCN(C(=O)c3c4c(nc5ccccc35)C(=O)N(C3CCCCC3)C4)CC2)cc1 | . | / | /
Nc1c(N2CCCC2)c2ccccc2oc1=O | 44 | . | .
CCOc1ccc(OCc2ccc(C(=O)N/N=C(\C)c3ccccn3)cc2)cc1 | . | . | -80.5
O=C(CSc1nc2scc(-c3ccccc3)c2c(=O)[nH]1)Nc1ccccc1 | . | . | .
Cc1nnc(N2C(=O)C(O)=C(C(=O)c3ccco3)C2c2ccc(C(C)(C)C)cc2)s1 (stereo unspecified) | . | . | -83.1
CC(c1ccco1)N(C(=O)c1ccc(F)cc1)c1ccccn1 (stereo unspecified) | . | . | .
COc1ccc(NC(=O)c2cccnc2)c(OC)c1 | . | .[7.66 µM] | .
Cc1ccc(S(=O)(=O)N(CC(O)CN2CCCC2)c2ccccc2)cc1 (stereo unspecified) | . | . | ?
C/C(=N\NC(=O)c1cc(Br)ccc1O)c1ccccn1 | . | . | .
Cc1cc(C)cc(N(CC(=O)NCc2ccco2)C(=O)CCC(=O)Nc2ccccn2)c1 | . | . | .
SMILES | DRD3 agonist | a7 integrin act | D3 antag
O=[N+]([O-])c1ccccc1Nc1ccccc1 | . | . | .
COc1ccc(S(=O)(=O)Nc2ccc3c(c2)C(=O)N([C@@H](C)CO)C[C@@H](C)[C@H](CN(C)C(=O)CCCN(C)C)OCCCC[C@H](C)O3)cc1 | . | . | .
NC(=O)CN1C(=O)C2C3c4ccccc4C(c4ccccc43)C2C1=O (stereo unspecified) | . | . | .
COc1ccccc1N=c1oc2cc(O)ccc2cc1C(N)=O | . | . | -53.6
Nn1cnnc1SC1CCCCC1NS(=O)(=O)c1ccccc1 (stereo unspecified) | . | . | .
Cc1ccc(S(=O)(=O)n2nc(C)cc2N)cc1 | . | . | .
COc1ccc(N2CCN(C(=O)c3ccc(CS(=O)c4cccc(Cl)c4)o3)CC2)cc1 (stereo unspecified) | . | . | .
COc1ccc(C(NC(=O)C2CCN(Cc3cc(OC)cc(OC)c3)CC2)c2ccccn2)cc1 (stereo unspecified) | . | / | ?
CN(CC(=O)Nc1cccc(C(F)(F)F)c1)Cc1ccccc1 | . | ? | -53.6
CCOc1cc(/C=N/NC(=O)c2ccc(CN3CCOCC3)cc2)ccc1OCc1ccccc1 | . | . | .
COc1ccc(NC(=O)CN2CCc3ccccc3C2)cc1OC | . | . | .
CN(C(=O)c1ccc2c(c1)SC1=NS(=O)(=O)CCN12)C(c1ccccc1)c1ccccc1 | . | . | .
Cc1ccc(NC(=S)NNC(=O)Nc2ccccc2)cc1 | . | . | -52
COc1ccc(/C=N/NC(=O)c2nc(-c3ccccc3)cc(-c3ccccc3)n2)cc1OC | . | . | .
COc1ccccc1C1CC(=O)Oc2cc(C)c(Br)c(C)c21 (stereo unspecified) | . | . | .
O=C(NCCc1ccc(Cl)cc1)C(=O)NCC(c1ccco1)S(=O)(=O)c1cccs1 (stereo unspecified) | . | / | /

Source: PubChem BioAssay (National Center for Advancing Translational Sciences (NCATS))
